Compounds without any hit were thinned out: in the full panel of roughly 79,000, 15% have a hit. No stated cut-off is given here; in the data, active means growth inhibition above about 70%; inactive means the rest.
Columns and labels:
[1] = NCI Yeast Anticancer Drug Screen. Data for the rad50 strain (AID 155);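 further: 0% = growth of vehicle-only cultures of the same strain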; conditions: S. cerevisiae rad50 strain growth inhibition, hits give high values; at 50.0 µM unless noted
How it was run: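 Relative growth inhibition (compound vs vehicle) was measured in yeast with a defined repair-gene alteration.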

[2] = NCI Yeast Anticancer Drug Screen. Data for the mec2-1 strain (AID 157); conditions: S. cerevisiae mec2-1 strain, hits give high values; at 50.0 µM unless noted
How it was run: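 Vehicle-treated cultures served as reference for growth inhibition of compound-exposed mec2-1 yeast.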

[3] = NCI Yeast Anticancer Drug Screen. Data for the sgs1 mgt1 strain (AID 161);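 further: 0% = growth of cultures given vehicle only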; conditions: S. cerevisiae sgs1 mgt1 strain, hits give high values; at 50.0 µM unless noted
How it was run: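 Mutant yeast exposed to compound; growth scored against vehicle-only wells.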

[4] = NCI Yeast Anticancer Drug Screen. Data for the cln2 rad14 strain (AID 165);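 further: 0% = growth equal to vehicle treated cultures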; conditions: S. cerevisiae cln2 rad14 strain, hits give high values; at 50.0 µM unless noted
How it was run: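 Each compound was tested on cln2 rad14 yeast. Inhibition of growth was calculated against vehicle-exposed controls.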

[5] = NCI Yeast Anticancer Drug Screen. Data for the bub3 strain (AID 167); conditions: S. cerevisiae bub3 mutant strain, hits give high values; at 50.0 µM unless noted
How it was run: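 Screening used yeast with an engineered genetic alteration affecting cell cycle control. Compound-exposed cultures were compared with vehicle cultures, and reduced growth was taken as inhibition.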

[6] = NCI Yeast Anticancer Drug Screen. Data for the mlh1 rad18 strain (AID 175); conditions: S. cerevisiae mlh1 rad18 strain growth inhibition, hits give high values; at 50.0 µM unless noted
How it was run: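 Vehicle-treated cultures served as the reference for growth inhibition in a yeast strain carrying DNA damage repair alterations exposed to each compound.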

Measured: growth inhibition

Cc1cc(C)c(-c2noc(-c3ccc(Cl)cc3)c2C2=NCCN2)c(C)c1
inactive: [1] 29.9% | [2] 18.3% | [3] 18.1% | [4] 38.6% | [5] 17.7% | [6] 8.45%

C=C1C2CCC3(CCC4C5(C)CCCC4(C=[N+](CCO)C5)C3C2)C1O (centres undefined)
inactive: [1] -20.7% | [2] -22.5% | [3] -27.9% | [4] 14.1% | [5] -17.6% | [6] -28.6%

CN(C)c1ccc(N=C(C#N)C(=O)c2ccccc2)cc1
inactive: [1] -4.3% | [2] 17.6% | [3] -6.7% | [4] -21.6% | [5] -15% | [6] -12.2%

O/N=C1/C2CC3CC1(c1ccccc1)CC(/C3=N/O)/C2=N\O (centres undefined)
inactive: [1] 9.15% | [2] 17.3% | [3] -12.1% | [4] 0.35% | [5] -17.8% | [6] -4.75%

COC1=C2C[C@H](C)C[C@H](OC)[C@H](O)[C@@H](C)/C=C(\C)[C@H](OC(N)=O)[C@H](OC)/C=C\C=C(/C)C(=O)NC(=C(/C=N/N3CCN(C)CC3)C1=O)C2=O
inactive: [1] 7.15% | [2] 0.05% | [3] -7.8% | [4] -8.75% | [5] 2.75% | [6] 18.8%

CCC(C)C(C#N)(CCN(CC)CC)c1ccccc1 (centres undefined)
inactive: [1] 15.2% | [2] 12.6% | [3] 28.4% | [4] 7.3% | [5] 32.9% | [6] 14.5%

C(=C1CCCCC1)c1ccccn1
inactive: [1] -9.2% | [2] 24.9% | [3] -10.7% | [4] -23.3% | [5] -18.8% | [6] -24.9%

OCCCCCCCl
inactive: [1] -28.8% | [2] -24.8% | [3] -11.6% | [4] -6.65% | [5] -3.05% | [6] 3.6%

CC1=Nc2ccccc2SC2(C1)C(C1COC(C)(C)O1)OC1OC(C)(C)OC12 (centres undefined)
inactive: [1] 7.4% | [2] 11.1% | [3] 21.1% | [4] 21.4% | [5] -9.55% | [6] 12.8%

Clc1ccc(-c2c(C3=NCCCN3)nnn2-c2ccc(Cl)cc2)cc1
inactive: [1] -16.6% | [2] -17.9% | [3] -10.9% | [4] 11.7% | [5] -3.6% | [6] -25.7%

CCOC(=O)c1cc2ccccc2cc1N=N
inactive: [1] 8.3% | [2] 16.7% | [3] 15% | [4] -2.7% | [5] 23.2% | [6] 28.8%

CCCCOC(=O)COCC(=O)OC(C)C(=O)OCCCC (centres undefined)
inactive: [1] -20.9% | [2] 13.1% | [3] 6.55% | [4] -22.1% | [5] 20% | [6] 4.1%

CCNC(=O)COc1ccc(Cl)c(C)c1
inactive: [1] -13.6% | [2] -31.9% | [3] -30.4% | [4] -33.8% | [5] -23.2% | [6] -29.7%

Cc1ccc(S(=O)(=O)c2c3[nH]c4ccccc4nc3n3c2nc2ccccc23)cc1
inactive: [1] -14.2% | [2] -45.5% | [3] -19.2% | [4] -87.3% | [5] -26.8% | [6] -14.3%

COc1ccc(/C=N/NC(=S)NN)cc1
inactive: [1] -6.6% | [2] 9.1% | [3] 13% | [4] -18.9% | [5] 33.6% | [6] 13.2%

O=C1OC(OC2CCCCC2)(c2ccccc2)c2ccccc21 (centres undefined)
inactive: [1] -25.1% | [2] -7.75% | [3] -0.15% | [4] -23.5% | [5] -1.65% | [6] -5.55%

CC(=O)O[C@H]1[C@@H](OC(C)=O)C(C)(C)/C=C/[C@H](C)C(=O)[C@@]2(OC(C)=O)C[C@@](C)(OC(C)=O)[C@H](OC(C)=O)[C@@H]2[C@H]2OC(=O)CC[C@@]2(OC(=O)c2ccccc2)[C@@H]1OCC(C)C
inactive: [1] 3.85% | [2] -2.15% | [3] -15.8% | [4] 36% | [5] -22.3% | [6] -0.15%

COc1ccc2c(c1)c(COC(C)=O)c(C)c[n+]2[O-]
inactive: [1] 25.1% | [2] 28.8% | [3] 42.1% | [4] 16.6% | [5] 22.1% | [6] 52.9%

Clc1ccccc1C1SCc2nc3ccccc3n21 (centres undefined)
inactive: [1] 10.8% | [2] -7.85% | [3] 53.2% | [4] 18.9% | [5] 26.4% | [6] 22.6%

CC(=O)OC[C@@]12C[C@H]3C(=O)C(C)(C)C[C@H]3[C@]1(C)[C@@H](OC(C)=O)[C@]1(O)[C@H]([C@@H](OC(=O)c3ccccc3)[C@@H](C)[C@H]1OC(C)=O)[C@H]2OC(C)=O
inactive: [1] -13.6% | [2] -26.9% | [3] 3.25% | [4] -3.25% | [5] 10.8% | [6] -3.15%

Cc1cc(O)c(C)cc1O
inactive: [1] 16.1% | [2] 5.5% | [3] -2.85% | [4] 6.5% | [5] -7.95% | [6] 21.6%

CC1(C)COC(c2ccc3c(c2)OCO3)N1 (centres undefined)
inactive: [1] 0.5% | [2] -8.45% | [3] -5.7% | [4] -19.6% | [5] -9.75% | [6] 0.6%

O=C(OCCCl)c1ccc(Cl)c(Cl)c1
inactive: [1] 5.75% | [2] -20.1% | [3] 7.05% | [4] 9% | [5] 3.75% | [6] -19.9%

CCOC(=O)c1sc(C(=O)O)cc1-c1cccs1
inactive: [1] 3.9% | [2] 9.65% | [3] 11.5% | [4] -5.6% | [5] -10.6% | [6] 15%

COC(=O)C1(C)CCCC2(C)c3cc(OC)ccc3C(=O)CC12 (centres undefined)
inactive: [1] 24.4% | [2] 12.7% | [3] 28% | [4] 5.95% | [5] 19.6% | [6] 21.7%

OC1(C2NCCc3ccccc32)CCN(CCc2ccccc2)CC1 (centres undefined)
inactive: [1] 21.8% | [2] 10.7% | [3] 25.5% | [4] 20.2% | [5] 2.95% | [6] 8.9%

CCOC(OCC)C(=O)NC(Cc1ccccc1NC(=O)c1ccccc1)c1ccc2c(c1)OCO2 (centres undefined)
inactive: [1] 35.6% | [2] -1.05% | [3] 3.9% | [4] 4.8% | [5] 3.25% | [6] 21.4%

CC(C)=Nn1cnc2c1NC(C)(C)N=C2C(N)=O
inactive: [1] -18.8% | [2] -17.2% | [3] -12.2% | [4] 7.85% | [5] 14.8% | [6] -15.6%

O=C(CC1SC(=Nc2ccccc2Cl)NC1=O)Nc1ccc(Cl)cc1Cl (centres undefined)
inactive: [1] -9.8% | [2] -14.8% | [3] -15.9% | [4] 17.7% | [5] -6.55% | [6] 9.7%

CN(C(=O)c1cccc([N+](=O)[O-])c1)C1CCCCC1
inactive: [1] 2.6% | [2] 34.5% | [3] 32.6% | [4] -4.7% | [5] 22.4% | [6] 14.2%

NC(=S)N/N=C/c1ccc([N+](=O)[O-])s1
inactive: [1] 9.65% | [2] 1.1% | [3] 19.9% | [4] 25.1% | [5] 22% | [6] 32.5%

Cc1cc2cccc(Cl)c2nc1C(=O)c1ccccc1
inactive: [1] -9.3% | [2] -12.3% | [3] -9.3% | [4] 22.4% | [5] -7.4% | [6] -12.6%

Cc1cc2c(cc1Cl)SC(NNC1=NCCN1)=NS2(=O)=O
inactive: [1] -23.1% | [2] -8.65% | [3] -20% | [4] -2.25% | [5] -17.9% | [6] 9.95%

CCN(c1ccccc1)S(=O)(=O)C(C)S(=O)(=O)N(CC)c1ccccc1
inactive: [1] -1.05% | [2] -10.5% | [3] -1.2% | [4] -19.8% | [5] 2.2% | [6] -6.85%

Cc1cc(=O)[nH]c2[nH]c(=O)ccc12
inactive: [1] -11.4% | [2] 0.05% | [3] -1.5% | [4] -6.35% | [5] -2.2% | [6] 2%

OCCNc1cccc2ccccc12
inactive: [1] 31.6% | [2] -4.15% | [3] 35.2% | [4] 18.9% | [5] 8.8% | [6] 37.4%

Nc1c(N2CCOCC2)c(=O)nc2[nH]/c(=C\c3ccccc3)c(=O)n12
inactive: [1] 8.5% | [2] -20.7% | [3] 4.75% | [4] 22% | [5] 8% | [6] -46.8%

COC(=O)Nc1ccc(Cc2ccc(NC(=O)OC)cc2)cc1
inactive: [1] 26.1% | [2] 7.35% | [3] 27.5% | [4] 15.7% | [5] 33.5% | [6] 29.6%

C=CC(=O)OCCN(CCCC)CCCC
inactive: [1] -12.9% | [2] -0.2% | [3] -10.9% | [4] -10.8% | [5] 6.75% | [6] 21.5%
